Assay results taken from PubChem BioAssay (NCI).
About 83,000 compounds went through this panel and 20% of them were active in at least one assay; those are over-represented in the sample as a whole.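 48-hour exposure, single concentration, 96-well plates; percent growth endpoint where 0 means no net growth. Active: below 10.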 Unmarked numbers belong to inactive results. Activity calls are given as the source filed them.

Assays:
Assay in all cases: NCI-60 one-dose screen, 48 h (100 = growth as untreated, 0 = no growth, -100 = all killed)
Settings in all cases: 10 µM unless noted
HCT-15 colon = system: HCT-15 colon
HT29 colon = system: HT29 colon
SNB-75 CNS = system: SNB-75 CNS
SNB-19 CNS = system: SNB-19 CNS
U251 CNS = system: U251 CNS
PC-3 prostate = system: PC-3 prostate
SK-MEL-5 melanoma = system: SK-MEL-5 melanoma
UACC-62 melanoma = system: UACC-62 melanoma
SK-MEL-28 melanoma = system: SK-MEL-28 melanoma
LOX IMVI melanoma = system: LOX IMVI melanoma

SMILES | growth (HCT-15 colon) | growth (HT29 colon) | growth (SNB-75 CNS) | growth (SNB-19 CNS) | growth (U251 CNS) | growth (PC-3 prostate) | growth (SK-MEL-5 melanoma) | growth (UACC-62 melanoma) | growth (SK-MEL-28 melanoma) | growth (LOX IMVI melanoma)
COc1ccc(/C=C2/C(=O)Nc3cc(Cl)c(-c4csc(N)n4)cc32)cc1 | 39.9% | 27.9% | 37.5% | 45.5% | 46.3% | 50.3% | 19.1% | 37.6% | 70.1% | –
Nc1nccc2c1ccn2-c1ccc(NC(=O)Nc2cccc(C(F)(F)F)c2)cc1 | 90% | 96.1% | 89% | 104% | 80.5% | 70.5% | 93.5% | 91.1% | 101% | –
COc1ccc(-c2nnc(NC(=O)CN3CCN(c4cc5c(cc4F)c(=O)c(C(=O)O)cn5C4CC4)CC3)s2)cc1OC | 103% | 95.8% | 90.8% | 96.2% | 99.7% | 95.6% | 99.1% | 91.9% | 107% | –
CCC(N)(C(=O)O)c1ccc(F)cc1 (stereo not given) | 104% | 94.9% | 113% | 107% | 90.7% | 81.4% | 99.9% | 112% | 112% | –
CCOc1ccc(NC2=C(Cl)C(=O)c3ccccc3C2=O)cc1 | -79.9% (active) | 98.2% | 81.3% | – | 56.9% | 72.1% | 81.4% | 78.6% | 46.9% | -89.7% (active)
Cn1c2ccccc2c2ssc(=S)c21 | 92.1% | 110% | 99.3% | 100% | 96.2% | 101% | 89.8% | 95.8% | 108% | –
COc1cc(NS(C)(=O)=O)ccc1Cc1c2ccccc2nc2ccccc12 | 18.3% | 8.23% (active) | 21.4% | 25.9% | 18.7% | 55.2% | 8.33% (active) | 26.1% | 50.7% | –
CC/C(=C(\CC)c1ccc(OCCN(CC)CC)cc1)c1ccc(OCCN(CC)CC)cc1 | 6.7% (active) | -0.437% (active) | 39.1% | 62.5% | 24.6% | 29% | -96.4% (active) | 10.9% | -40.5% (active) | –
CCOc1ccccc1C(=O)N1CCN(c2cc(Cl)cc(Cl)c2)CC1 | 11.2% | -27.4% (active) | 34.3% | 24% | 12.5% | 10.6% | -44.1% (active) | 19.5% | 54.7% | –
COc1ccc(-c2ccc(NC(=O)Nc3ccc(Cl)c(C(F)(F)F)c3)c(C)n2)cc1 | 37.8% | 46.4% | 73.4% | 57.3% | 33.6% | 14.7% | 55.7% | 65.6% | 71.4% | –
COc1ccc(SC2c3ccc(O)cc3Oc3nc(N)c(C#N)c(N)c32)cc1 (stereo not given) | 85% | 101% | 84.7% | 78.6% | 60.9% | 56.1% | 55.7% | 105% | 106% | –
CCn1cc(C(=O)O)c(=O)c2cc(F)c(N3CCN(CC(=O)Nc4ccc(C(C)=O)cc4)CC3)cc21 | 104% | 100% | 87.3% | 99% | 99.6% | 96.4% | 100% | 95.9% | 105% | –
CC(=O)N1N=C2N(Cc3ccccc3)C(=O)c3c(sc4c3CCCC4)N2C1c1cn(-c2ccccc2)nc1-c1ccc(Cl)cc1 (stereo not given) | 96.9% | 107% | 99.3% | 94.2% | 87.2% | 92.6% | 102% | 95.5% | 104% | –
COc1ccc(C(=O)NC(=O)Nc2ccc3c(c2)NC(=O)/C3=C\c2[nH]c(C)c(CCC(=O)O)c2C)c(F)c1 | 39.6% | 55.6% | 44.2% | 27% | 0.371% (active) | 30.2% | 25.2% | 25.7% | 31.1% | –
O=C(NCCNc1nccc(-c2c(-c3cccc(O)c3)nc3sccn23)n1)c1cc(N2CCOCC2)cc(C(F)(F)F)c1 | 92% | 49.2% | 83.2% | 125% | 105% | 78.2% | 58.4% | 8.5% (active) | 44.4% | –
COc1ccc(C(=O)NC(=O)Nc2ccc3c(c2)NC(=O)/C3=C\c2[nH]c(C)c(C(=O)O)c2C)c(F)c1 | 47.8% | 16.5% | 30.4% | 79.3% | 32.1% | 40.2% | 28.2% | 38.3% | 57.9% | –
O=C(Nc1ccc(-n2cc(-c3ccncc3)c(-c3ccc(O)c(Cl)c3)n2)cc1)Nc1cc(C(F)(F)F)cc(C(F)(F)F)c1 | 61.1% | 97.2% | 72.2% | 47.6% | 37.7% | 50.4% | 54% | 64.1% | 76.8% | –
CCC(CC(C)C)Nc1ccc(NC(CC)CC(C)C)cc1 (stereo not given) | 92% | 88.8% | 96.8% | 97.8% | 75.3% | -11.1% (active) | 95.4% | 89.3% | 108% | –
O=C(Nc1ccc(F)cc1)Nc1ccc(Br)c(C(F)(F)F)c1 | 8.12% (active) | 6.61% (active) | 22.2% | 19.8% | 11.6% | 4.68% (active) | 4.53% (active) | 21.7% | 20.8% | –
CCC(C)Nc1ccc(N)cc1 (stereo not given) | 30.5% | 7.64% (active) | 29.8% | 30.6% | 10.3% | 6.03% (active) | -6.02% (active) | 30.3% | 71.6% | –
